TDP1 block: blocks human tyrosyl-DNA phosphodiesterase 1; Potency, µM (top dose mostly 130 µM), hits mostly inhibitors; Q9NUW8; recombinant TDP1, AlphaScreen DNA substrate cleavage; AID 485290; actives 0.28% (n = 350,000); further: nearly all actives have a fitted effect of over 40% in size
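Compounds were preincubated with Tdp1 (1 nM final) for 15 min at room temperature before substrate (15 nM final) started a 5 min reaction; beads (10 ug/ml final) were then added for 10 min before AlphaScreen detection.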
Pin1 inh: human Pin1 inhibition; Q13526; Pin1 FP peptide displacement, HiFluor488, 10 min; Potency, µM (titrated, usually from 115 µM), actives largely listed as inhibitors; actives 0.009% (n = 390,000); AID 504891; active means well fitted inhibition curve with a large enough effect in the polarisation, with a control signal flat, not every such curve was filed as active; inconclusive means small, poorly fitted or top-dose-only effect, or effect the other way, or a change in a side signal; inactive means no such curve, though single readings can be large or run the other way; the % refers to the polarisation
Target sequence (Q13526 whole entry, looked up): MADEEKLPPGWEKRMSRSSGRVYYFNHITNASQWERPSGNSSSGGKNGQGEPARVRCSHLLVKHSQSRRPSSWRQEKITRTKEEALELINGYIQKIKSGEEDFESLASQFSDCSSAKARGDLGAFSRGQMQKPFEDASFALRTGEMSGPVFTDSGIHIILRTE
VDR inhibitor: inhibitors of human vitamin D receptor; P11473; VDR-SRC2-3 peptide fluorescence polarization, 2 h; Potency, µM, most hits filed as inhibitors; actives 0.93% (n = 400,000)
Target sequence (P11473 whole entry, looked up): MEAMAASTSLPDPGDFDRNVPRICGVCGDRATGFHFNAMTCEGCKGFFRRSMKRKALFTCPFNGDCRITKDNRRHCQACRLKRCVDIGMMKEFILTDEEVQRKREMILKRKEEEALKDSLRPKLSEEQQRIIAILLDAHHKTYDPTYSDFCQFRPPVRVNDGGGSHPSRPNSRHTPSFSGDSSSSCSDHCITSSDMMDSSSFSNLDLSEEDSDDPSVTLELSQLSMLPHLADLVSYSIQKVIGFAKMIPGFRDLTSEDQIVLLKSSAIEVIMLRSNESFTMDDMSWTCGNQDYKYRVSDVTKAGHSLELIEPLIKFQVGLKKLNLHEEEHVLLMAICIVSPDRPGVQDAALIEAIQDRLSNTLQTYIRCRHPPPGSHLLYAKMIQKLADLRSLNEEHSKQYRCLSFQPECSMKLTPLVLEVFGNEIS
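Measured by FP: displacement of SRC2-3 coactivator peptide from VDR by library compounds, following a two-hour ambient incubation.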
Tb PFK block: inhibitors of T. brucei phosphofructokinase; T. brucei PFK, ADP-Glo luminescence; Potency, µM (titrated, usually from 57.5 µM), hits mostly inhibitors; actives 0.17% (n = 330,000); further: nearly all actives have a fitted effect of over 60% in size
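Activity is normalized to no-enzyme wells (full inhibition) and 1.25 nM enzyme wells (no inhibition). Reaction: 0.5 mM F6P, 0.1 mM ATP, 45 min RT, ADP-Glo luminescence; concentration-response curves fitted and classed by quality.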
PLK1 PBD block: inhibitors of human PLK1 polo-box domain binding. P53350. Plk1 PBD binding of FITC phosphopeptide, fluorescence polarization. Potency, µM, usual class: inhibitors. actives 2.8% (n = 360,000). AID 720504; further: series mostly up to about 57 µM; nearly all actives have a fitted effect of over 65% in size
ASM inhibitor: blocks human secretory acid sphingomyelinase; P17405; Potency, µM (doses to about 57.5 µM), actives largely listed as inhibitors; actives 0.006% (n = 340,000); placental ASM, HMU-PC fluorogenic substrate, 60 min; AID 504937
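Human placenta-derived ASM preincubated with compound 10 min at room temperature, then reacted with 9 uM (final) fluorogenic HMU-PC substrate for 60 min at 37 C. Stop solution raises pH to 10; fluorescence read at Ex 386/Em 447 nm.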
VDR confirm: inhibits human vitamin D receptor, primary hit validation; AID 602199; shares compounds with VDR inhibitor; VDR-coactivator inhibition assay, qHTS confirmation; actives 89% (n = 840); Potency, µM, hits mostly inhibitors
VDR FP fluor: confirmation of human VDR-coactivator binding inhibitors, fluorescein label | shares compounds with VDR inhibitor | VDR-coactivator binding, fluorescein fluorescence polarization | Potency, µM (titrated, usually from 57.1 µM), actives largely listed as inhibitors | actives 48% (n = 840) | AID 602200
VDR bla: confirmation of human vitamin D receptor inhibitors in reporter cells. shares compounds with VDR inhibitor. VDR beta-lactamase reporter cells, FRET ratio; cells co-treated with VDR agonist LG190178. Potency, µM (highest dose often 46.1 µM), hits mostly inhibitors. actives 23% (n = 840)
VDR viability: counter-screen for vitamin D receptor inhibitors: cytotoxicity; shares compounds with VDR inhibitor; AID 602204; actives 18% (n = 840); Potency, µM (titrated, usually from 48.3 µM), usual class: cytotoxic; cytotoxicity counter-screen, cell viability, qHTS; further: nearly all actives have a fitted effect of over 75% in size
Numbers stand for hits. A selection: hits, their analogues and other compounds. The true share with any hit is near 3.1%. Unless noted, the call rests on the fitted dose curve; in most records, active means well fitted curve in the direction sought with a large enough effect; inconclusive means small, poorly fitted or top-dose-only effect, or another doubt; inactive means no such curve, though single readings can be large; an effect the other way counts as inactive or inconclusive.

For O=C(/C=C/c1ccccc1)c1ccccc1 the results were TDP1 block inactive, Pin1 inh inactive, VDR inhibitor 18µM, Tb PFK block inactive, PLK1 PBD block inactive, ASM inhibitor inactive, VDR confirm 16, VDR FP fluor 11µM, VDR bla 26µM and VDR viability inconclusive.
`Cc1cc2nc3ccc(N(C)C)cc3nc2cc1N` gave Pin1 inh inconclusive, VDR inhibitor 79µM, PLK1 PBD block inconclusive, ASM inhibitor inactive, VDR confirm 19, VDR FP fluor inactive, VDR bla inactive and VDR viability inconclusive.
CC1(C)CC(=O)C(C(c2ccc(F)cc2)C2C(=O)CC(C)(C)CC2=O)C(=O)C1 was read as TDP1 block inactive, Pin1 inh inactive, VDR inhibitor inactive, Tb PFK block inactive, PLK1 PBD block inactive and ASM inhibitor inactive.
`Cc1c(-c2ccccc2)n(-c2ccccc2O)c2nc3c(c(=O)n(C)c(=O)n3C)n12` gave TDP1 block inactive, Pin1 inh inactive and VDR inhibitor inactive.
O=C1c2ccccc2C(=O)N1c1cnc2ccccc2c1 was read as TDP1 block inactive and Pin1 inh inactive.
`CCCC(=O)N1c2nc(-c3ccco3)nn2C2(CCCCC2)[C@@H]2CCCC[C@@H]21` gave TDP1 block inactive, Pin1 inh inactive and VDR inhibitor inactive.
For CC1=NNC(=O)/C1=C\c1cn(-c2ccccc2)nc1-c1ccc(Cl)cc1 the results were TDP1 block inactive, Pin1 inh inactive, VDR inhibitor 12.6µM, Tb PFK block inactive, PLK1 PBD block 5.32µM, ASM inhibitor inactive, VDR confirm inconclusive, VDR FP fluor 11.2µM, VDR bla inconclusive and VDR viability 20.6µM.
For COCCNC(=S)N(c1ccccc1)C(C)C the results were TDP1 block inactive, Pin1 inh inactive, VDR inhibitor inactive, Tb PFK block inactive, PLK1 PBD block inconclusive and ASM inhibitor inactive.
CCn1ccc2cc(S(=O)(=O)N3CCCN(C(=O)NCC(=O)OC)CC3)ccc21 was read as TDP1 block inactive, Pin1 inh inactive and VDR inhibitor inactive.
`COC(CNC(=O)c1ccc2c3c(onc13)-c1ccccc1C2=O)OC` gave TDP1 block inactive, Pin1 inh inconclusive, VDR inhibitor 40µM, Tb PFK block inactive, PLK1 PBD block 3.4µM, ASM inhibitor inactive, VDR confirm 3.8, VDR FP fluor inconclusive, VDR bla inconclusive and VDR viability inconclusive.
Screening COc1cc(/C=C2\C(=O)N(CCC#N)N=C2C)c(Br)cc1OC(C)C returned TDP1 block inactive, Pin1 inh inactive, VDR inhibitor inconclusive, Tb PFK block inactive, PLK1 PBD block 1.68µM, ASM inhibitor inactive, VDR confirm 8.44, VDR FP fluor inconclusive, VDR bla inactive and VDR viability inactive.
For CCCN1CNc2c(c(=O)[nH]c(=S)n2CCc2cc(C)cc(C)c2)C1 the results were TDP1 block inactive, Pin1 inh inactive and VDR inhibitor inconclusive.
For COc1ccc(C)cc1NS(=O)(=O)c1ccc2c(c1)CCCN2C(C)=O the results were TDP1 block inactive, Pin1 inh inactive and VDR inhibitor inactive.
For N#C/C(=C/c1ccc(OCc2ccc(C(=O)O)cc2)cc1)C(=O)Nc1ccccc1 the results were Pin1 inh inactive, VDR inhibitor inconclusive, Tb PFK block inactive, PLK1 PBD block inconclusive and ASM inhibitor inactive.
Screening CCOC(=O)c1ccc(N=Cc2nc(-c3ccccc3)oc2OC(C)=O)cc1 returned TDP1 block inactive, Pin1 inh inactive, VDR inhibitor 18µM, Tb PFK block inconclusive, PLK1 PBD block 4.7µM, ASM inhibitor inactive, VDR confirm 4.2, VDR FP fluor inconclusive, VDR bla inactive and VDR viability inactive.
For CCCOc1ccc(Cl)cc1/C=C1/C(=O)ON=C1C the results were Pin1 inh inactive, VDR inhibitor 25µM, Tb PFK block inactive, PLK1 PBD block 2.4µM, ASM inhibitor inactive, VDR confirm 11, VDR FP fluor 3.5µM, VDR bla inactive and VDR viability inconclusive.
Screening CCNC(=S)N(Cc1ccco1)Cc1cc2cc3c(cc2[nH]c1=O)OCCO3 returned TDP1 block inactive, Pin1 inh inactive, VDR inhibitor inactive, Tb PFK block inactive, PLK1 PBD block inactive and ASM inhibitor inactive.
O=C(O)CSc1cc(NS(=O)(=O)c2ccc(Cl)cc2)c2ccccc2c1O was read as Pin1 inh inconclusive, VDR inhibitor 3.55µM, Tb PFK block inactive, PLK1 PBD block 1.34µM, ASM inhibitor inconclusive, VDR confirm 29.9, VDR FP fluor inconclusive, VDR bla inconclusive and VDR viability inconclusive.
O=C1C(Cl)=C(NS(=O)(=O)c2ccc([N+](=O)[O-])cc2)C(=O)c2ccccc21 was read as Pin1 inh inactive, VDR inhibitor 22.4µM, Tb PFK block inactive, PLK1 PBD block inconclusive, ASM inhibitor inactive, VDR confirm 5.97, VDR FP fluor inconclusive, VDR bla inconclusive and VDR viability inconclusive.
Screening Cn1nnnc1Sc1ncnc2scc(-c3cccc(C#N)c3)c12 returned Pin1 inh inactive.
O=C(CCN1CCc2ccccc2CC1)c1ccc2c(c1)OCCO2 was read as TDP1 block inactive, Pin1 inh inactive, VDR inhibitor inconclusive, Tb PFK block inactive, PLK1 PBD block 13µM, ASM inhibitor inactive, VDR confirm 13, VDR FP fluor 11µM, VDR bla inconclusive and VDR viability inconclusive.
`COc1ccc(Cl)cc1NC(=O)c1c(NCc2sccc2C)sc2c1CCCC2` gave TDP1 block inactive, Pin1 inh inactive, VDR inhibitor 18µM, VDR confirm 3.5, VDR FP fluor 3.2µM, VDR bla inactive and VDR viability inactive.
